# Bioassay records as filed in PubChem BioAssay.
# Shown are actives, neighbours in structure and some others; about 2.4% of the full set was active somewhere.
# SmPrx2 inh = Schistosoma Mansoni Peroxiredoxins (Prx2); Schistosoma mansoni peroxiredoxin 2 (Prx2); S. mansoni Prx2 activity coupled to TGR/GSH (TGR is thioredoxin glutathione reductase), NADPH fluorescence loss, qHTS; Potency, µM; 65,000 tested, 0.07% active
#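 Activity is read as the drop in NADPH fluorescence (365/450 nm), recorded every 30 sec for 8 min after H2O2 addition. Prx2 is coupled to TGR-driven NADPH oxidation through glutathione, in phosphate buffer pH 7.4.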
# AmpC inh no det = Promiscuous and Specific Inhibitors of AmpC Beta-Lactamase (assay without detergent); Potency, µM (doses to about 28.7 µM), for inactives: at the highest dose activity change, negative = inhibition; 71,000 tested, 1.8% active; AmpC nitrocefin hydrolysis, absorbance 480 nm, no detergent; AID 585, 2007; note: % of control where 0% means no effect
# Target sequence (P00811 whole entry, looked up): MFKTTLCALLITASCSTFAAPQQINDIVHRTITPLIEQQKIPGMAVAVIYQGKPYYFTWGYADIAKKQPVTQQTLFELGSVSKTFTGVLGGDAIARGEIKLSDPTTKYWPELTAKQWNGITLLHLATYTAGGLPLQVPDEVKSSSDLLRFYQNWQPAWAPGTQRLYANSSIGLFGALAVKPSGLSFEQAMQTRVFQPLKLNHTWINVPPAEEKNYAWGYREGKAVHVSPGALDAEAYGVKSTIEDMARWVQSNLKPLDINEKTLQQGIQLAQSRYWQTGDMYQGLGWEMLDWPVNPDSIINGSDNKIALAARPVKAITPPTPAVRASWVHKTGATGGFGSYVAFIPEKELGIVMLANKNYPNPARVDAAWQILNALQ
#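 Enzyme, pH 7.0 phosphate. Compound titrations were pre-incubated with AmpC for 15 min at room temperature before nitrocefin (stock 800 uM) addition; product formation was recorded at 480 nm every 20 s for 4 min.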
# LT uptake inh = qHTS Assay for Anthrax Lethal Toxin Internalization | Cells, anthrax lethal toxin internalization, FRET ratio (460/530) | Potency, µM (highest dose often 40 µM), without a hit: at the top dose activity change, negative = inhibition, most hits filed as inhibitors | 70,000 tested, 0.67% active; note: % is set by controls: 0 for no effect and ±100 for the full control effect; nearly all actives have a fitted effect of over 50% in size
# AmpC det inh = Promiscuous and Specific Inhibitors of AmpC Beta-Lactamase (assay with detergent); 71,000 tested, 0.09% active; P00811; purified AmpC, nitrocefin hydrolysis with detergent; Potency, µM (series often up to 28.7 µM), for inactives: top-dose activity change, negative = inhibition; active = well fitted curve in the direction sought with a large enough effect; inconclusive = small, poorly fitted or top-dose-only effect; note: % is set by controls: 0 for no effect and ±100 for the full control effect
#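 E. coli AmpC (5.3 nM) in 20 mM phosphate pH 7.0 with 0.01% Triton X-100, preincubated 15 min RT with compound; nitrocefin (2 uL of 800 uM stock) hydrolysis followed by 480 nm absorbance every 20 s over 4 min.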
# * hit, by the source's call; ? = inconclusive; / = no result given; ! = not active in a repeat; [ ] = another dose, or the depositor's remark. Unless noted, calls come from the whole dose curve. Potency is the fitted concentration of half-maximal effect.
SMILES,SmPrx2 inh,AmpC inh no det,LT uptake inh,AmpC det inh
O=C1Nc2ccccc2OC1CC(=O)N1CCOCC1 (configuration not stated),>57,3.2µM*[single pt active],-5%,14%
COc1ccc(NC(=O)CN(C)S(=O)(=O)c2cccc3cccnc23)cc1,>57,-4%,7%,13%
Cn1c(=O)c2c(nc(/C=C\c3cccc(Cl)c3)n2C)n(C)c1=O,>57,12%,-3%,0%
O=C(CCc1ccc(O)cc1)c1c(O)cc(O)cc1O[C@@H]1O[C@@H](CO)[C@@H](O)[C@@H](O)[C@H]1O,>57,-2%,-1%,11%
O=S(=O)(O)c1ccc(NN(c2c(O)ccc3ccccc23)S(=O)(=O)O)cc1,>57,-9%[5.75 µM],-8%[8 µM],-3%[5.75 µM]
CC1(C(=O)NCCCNc2ncc(C(F)(F)F)cc2Cl)C=CC2(CCCCC2)N1C(=O)c1ccccc1 (configuration not stated),/,8%,25µM*,11%
CCCC[C@@H]1C[C@H]1C(NC(=O)c1ccccc1)c1ccccc1 (some centres not stated),>57,-20%,2%,-2%
CCCCSc1nc2c(cc1C#N)CCC2,>57,-6%,-13%,-4%
C[N+]1(C)C[C@@H](O)C[C@@H]1C(=O)[O-],>57,-4%[12.8 µM],-24%[3.58 µM],-2%[12.8 µM]
Oc1ccc(Cl)cc1Sc1cc(Cl)ccc1O,>57,-12%[5.75 µM],5µM*!,-3%[5.75 µM]
Oc1c(Cl)c(Cl)c(Cl)c(Cl)c1Cl,/,1%,20µM*,7%
N=c1n(CCO)c2ccccc2n1CCOc1ccc(Cl)cc1Cl,>57,4µM*[single pt active],?,10%
COc1ccc(-c2cc(C(F)(F)F)nc(N3CCN(c4ccccc4)CC3)n2)cc1OC,>57,0%,14%,18%
CCOc1cccc(-c2nnc3sc(COc4ccc(C)cc4)nn23)c1,>57,16%,-13%,1%
C[C@H]1C[C@@H]2[C@H]3CCC4=CC(=O)C=C[C@@]4(C)[C@]3(Cl)[C@@H](Cl)C[C@]2(C)[C@]1(O)C(=O)COP(=O)(O)O,>57,-15%[5.75 µM],-9%[8 µM],-10%[5.75 µM]
CNc1nc(Nc2ccc(C(C)=O)cc2)nc(OC(C(F)(F)F)C(F)(F)F)n1,>57,38%,10µM*,2%
CCOc1ccc(N(CC(=O)NC2CCCCC2)S(=O)(=O)c2c(C)noc2C)cc1,>57,14%,-3%,6%
CC(C)Cc1cc(C(=O)Nc2sc3c(c2C#N)CCCC3)no1,>57,4µM*[single pt active],7.9µM*,12%
CC(C)OCCCNC(=O)c1cc2c(=O)n(C)c3ccccc3c2n1C,>57,29%,5%,14%
CC(C)C[C@H](N)c1nnc(S(=O)(=O)Cc2cccc(F)c2)o1,>57,?,?,2.5µM*
CCCCNc1nc(C)nc2c1nc(-c1ccccc1)n2C1CCN(Cc2ccccc2)C1 (configuration not stated),/,96%,13µM*,10%
CCN(CCNC(=O)CC1Oc2ccccc2NC1=O)c1ccccc1 (configuration not stated),>57,4µM*[single pt active],0%,13%
CC1CC(=O)O1 (configuration not stated),/,-5%,-3%,13%
Fc1ccc(C2CC(c3ccco3)n3ncnc3N2)cc1 (configuration not stated),>57,4µM*[single pt active],-11%,11%
Cc1csc(Sc2nc3c(c(=O)[nH]c(=O)n3C)n2CCCc2ccccc2)n1,>57,16µM*[single pt active],-13%,-5%
SMILES,SmPrx2 inh,AmpC inh no det,LT uptake inh,AmpC det inh
O=c1c(-c2cccc(F)c2)nc2cncnc2n1C1CC1,>57,3%,?,-1%
Cc1cc(C)cc(N(CC(=O)N2CCN(c3ccccc3)CC2)S(=O)(=O)c2c(C)noc2C)c1,>57,108%,?,15%
CC1=C(C(=O)N(C)C)C(c2ccc(Cl)c(Cl)c2)NC(=O)N1 (configuration not stated),>57,8%,?,-5%
Cc1cccc(N2CCN(C(=O)c3cc4c(C)nc5ccccc5c4o3)CC2)c1C,>57,113%,10µM*,4%
CCCCCCNC(=O)c1c(O)c2ccccc2[nH]c1=O,>57,13µM*,22%,2%
COc1cccc(-n2c(Cc3cc(=O)[nH]c(=O)[nH]3)nnc2SCC(=O)N2CCC(C)CC2)c1,>57,8%,14%,-1%
Cn1nc(-c2ccc(Cl)cc2)c2cc(C(=O)N3CCN(C(=O)c4ccco4)CC3)sc21,/,4µM*[single pt active],-10%,13%
Cc1cc(Nc2ccccc2)nc(-c2ccccc2O)n1,>57,3%,13µM*,-3%
Cc1cc(C)n2nc(SCC(=O)Nc3ccc(F)cc3)nc2n1,?,4µM*[single pt active],-1%,13%
Oc1ccc(N=Cc2ccc(O)c(O)c2)cc1,/,13µM*,?,5%
CCC(NC(=O)OC(C)(C)C)C(=O)Oc1ccc2c3c(c(=O)oc2c1)CCC3 (configuration not stated),55*,44%,/,-2%
CCOC(=O)C1CCCN(c2c(Nc3ccc(C)c(C)c3)c(=O)c2=O)C1 (configuration not stated),>57,3.2µM*[single pt active],?,13%
COc1ccc(C2CC(c3c(Cl)cccc3Cl)n3nc(N)nc3N2)cc1 (configuration not stated),>57,4µM*[single pt active],?,7%
CC(=O)OC[C@@H]1O[C@H](CCON=C(C)C)C=C[C@@H]1OC(C)=O,/,/,-7%[8 µM],/
CCOC(=O)C1=C(C)N=c2s/c(=C\c3cccn3C)c(=O)n2C1c1cccc(OC)c1OC (configuration not stated),/,33%,?,10%
COc1ccc(NC(=O)N2CCCC3(CCN(S(=O)(=O)c4ccccc4)CC3)C2)cc1,>57,48%,?,1%
O=c1[nH]c2[nH]c(=S)[nH]c(=S)c2[nH]1,>57,-6%[5.75 µM],-10%[8 µM],-5%[5.75 µM]
CCSc1nnc(Cn2c(=O)sc3ccccc32)n1C,>57,4µM*[single pt active],-6%,14%
Clc1ccc(Nc2ncnc3c2cnn3-c2ccccc2)cc1,>57,-4%,10µM*,6%
CN1CCN(C(=O)C(Cc2ccccc2)NS(=O)(=O)c2ccc3c(c2)CCC(=O)N3)CC1 (configuration not stated),>57,4µM*[single pt active],3%,7%
Cc1ccc2c(c1)N(CC(=O)NCCN1CCOCC1)C(=O)CO2,>57,17%,-5%,7%
COc1cccc(C2CC(c3ccc(C)cc3)n3nc(N)nc3N2)c1 (configuration not stated),>57,4µM*[single pt active],6%,12%
Cn1c(C(=O)NCc2cccs2)cc2c(=O)n(C)c3ccccc3c21,>57,4µM*[single pt active],-7%,9%
